Compounds with a hit are over-represented: about 17% of the library has one in this group of screens.
HT1080 IDH1KD tx: kills HT-1080 cells with IDH1 knockdown; HT-1080 IDH1 knockdown viability, ATP luminescence, 48 h; Potency, µM (series often up to 46.1 µM), inactives show at the top dose activity, negative = toxicity, usual class: cytotoxic; actives 2% (n = 360,000);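 further: 0% = DMSO wells and -100% = cell-free medium wells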
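Knockdown cells (IDH1KD HT-1080) received compounds 2 h after plating at 750 cells/well and were kept 48 h at 37 °C in 5% FBS RPMI. A CellTiter-Glo luminescence read gave % activity for curve fitting.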
DT40 TDP1 no CPT: qHTS for Inhibitors of human tyrosyl-DNA phosphodiesterase 1 (TDP1): qHTS in cells in absence of CPT; DT40 Tdp1-/- hTDP1 cells, no CPT, ATP luminescence, 48 h; Potency, µM (doses to about 46.2 µM), for inactives: at the highest dose activity change, negative = growth inhibition, hits mostly inhibitors; actives 15% (n = 420,000); AID 686978, 2013; further: on the % scale 0 is the no-effect control and ±100 the full control effect; nearly all actives have a fitted effect of over 55% in size
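Camptothecin absent (DMSO only). Human TDP1-complemented DT40 knockout cells, 400 cells/well, 37 °C for minimum 48 hr; ATP measured via CellTiter-Glo, 30 min dark incubation, luminescence.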
HT1080-NT tox: kills 2HG-producing HT-1080-NT fibrosarcoma cells; actives 1.6% (n = 360,000); HT-1080-NT fibrosarcoma viability, CellTiter-Glo ATP luminescence, 48 h; Potency, µM (titrated, usually from 46.1 µM), without a hit: top-dose activity, negative = less viability, hits mostly cytotoxic;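 further: NT is the 2HG producing partner of a matched IDH1 knockdown line; 0% = DMSO-treated cells and -100% = media-only wells without cells; nearly all actives have a fitted effect of over 55% in size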
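HT-1080-NT fibrosarcoma cells (2HG-overproducing), 750 cells/well in RPMI with 5% FBS, dosed after 2 h and incubated 48 h at 37C. CellTiter-Glo luminescence normalized to DMSO and no-cell wells; concentration-response curves fitted and classed.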
TGFb SMAD3 inh: blocks TGF-b signaling; actives 1.2% (n = 410,000); AID 588855; HepG2 CAGA-GFP TGF-b/SMAD3 reporter, GFP fluorescence, 18 h; TGF-beta stimulated, 500 pg/mL final; Potency, µM (highest dose often 46.1 µM), for inactives: at the highest dose activity, negative = inhibition, actives largely listed as inhibitors; further: on the % scale 0 is the no-effect control and ±100 the full control effect; nearly all actives have a fitted effect of over 65% in size
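Read-out: total well GFP (ex488/em500-530) summed from mean per-cell fluorescence. Cells: HEPG2 CAGA-GFP, 1% FBS DMEM, 18 h at 37 degrees C with 500 pg/mL final TGF-beta. Unstimulated wells served as the full-inhibition control; stimulated DMSO wells = 0%.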
DT40 TDP1 CPT: growth inhibition of DT40 Tdp1-/-;hTDP1 cells with camptothecin (screen for TDP1 inhibitors); Potency, µM (titrated, usually from 46.2 µM), for the others: at the highest dose activity change, negative = growth inhibition, actives largely listed as inhibitors; actives 12% (n = 420,000); chicken DT40 Tdp1-/-;hTDP1 cells + 20 nM CPT, ATP luminescence, 48 h; further: on the % scale 0 is the no-effect control and ±100 the full control effect; nearly all actives have a fitted effect of over 55% in size
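Chicken DT40 Tdp1-/- cells stably complemented with human TDP1 were seeded at 400 cells/well in medium containing 20 nM camptothecin, exposed to pin-transferred compounds, and grown at 37 °C for at least 48 hr. Viability was read as ATP luminescence.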
HepG2 viability: kills HepG2 cells in TGF-b inhibitor counter-screen | HepG2 CAGA-GFP viability, ATP luminescence, 18 h | Potency, µM (titrated, usually from 46.1 µM), for inactives: at the top dose activity change, negative = cytotoxicity, actives largely listed as cytotoxic | actives 0.76% (n = 410,000)
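CellTiter-Glo luminescence gave cytotoxicity after 18 hours at 37 degrees C. The cells were HepG2 CAGA-GFP in 1% FBS DMEM, stimulated with 500 pg/mL TGF-beta after compound addition. %Activity was normalised to no-cell wells (complete cell-killing) and DMSO (no toxicity), and curves were fitted and classified.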
The depositor's hits bear a star; ? = inconclusive; / = not tested or not shown; ! = not confirmed by another sample. The call rests on the fitted dose curve; in most records, active means well fitted curve in the direction sought with a large enough effect; inconclusive means small, poorly fitted or top-dose-only effect, or another doubt; inactive means no such curve, though single readings can be large; an effect the other way counts as inactive or inconclusive. Potency means the concentration at half of the fitted maximal effect.

SMILES	HT1080 IDH1KD tx	DT40 TDP1 no CPT	HT1080-NT tox	TGFb SMAD3 inh	DT40 TDP1 CPT	HepG2 viability
COc1cccc(NC(=S)N(CCc2c(C)[nH]c3ccccc23)Cc2cccs2)c1	?	16µM*	-29%	?	?	-30%
COCCC(=O)N1CCC(Oc2ccc(C(=O)N3CCCCCC3)cc2)CC1	10%	-33%	-5%	-2%	?	4%
CSc1nnc(-c2ccc(S(=O)(=O)N3CCCCC3)cc2)o1	-1%	-16%	7%	-11%	-8%	-13%
COc1ccc(-c2[nH]ncc2CN2CCC(C(=O)N3CCOCC3)CC2)c(F)c1	3%	-2%	11%	-2%	2%	0%
Cc1c(Cl)cccc1NC(=O)C(=O)NCCc1csc(-c2ccc(C(F)(F)F)cc2)n1	/	-25%	/	-12%	-3%	-3%
O=C(Cc1ccccc1)N(Cc1cccnc1)c1nc2c(F)cccc2s1	/	?	/	1.6µM*	?	-35%
CC1CCC(NC(=O)CCCn2sc3ccccc3c2=O)CC1 (stereo not drawn)	-6%	?	0%	-9%	?	-1%
Cc1ccc(S(=O)(=O)N2CCCN(C(C)c3nc4ccccc4c(=O)[nH]3)CC2)cc1 (stereo not drawn)	-1%	?	-1%	14µM*	?	-41%
CCc1ccc(NC(=S)NC2CCN(Cc3ccccc3)CC2)cc1	-19%	12µM*	-27%	?	7.3µM*	-54%
COc1ccc(C(=O)NC2CC(C)(C)Cc3c2cnn3-c2ccccc2C)c(OC)c1OC (stereo not drawn)	-1%	16µM*	2%	-11%	23µM*	0%
CC1(C)CC(Cc2ccc(C(F)(F)F)cn2)N(C(=O)OC(C)(C)C)C1 (stereo not drawn)	19%	-19%	-3%	/	-17%	/
O=S(=O)(O)O	/	-4%	/	/	1%	/
CCOC(=O)c1[nH]c(C)c(CCC(=O)N2CCN(c3ccc(Cl)cc3)CC2)c1C	/	23µM*	/	-27%	?	-4%
N/C(=N\c1nc2ccccc2o1)NC(=O)c1ccccc1Br	2%	16µM*	14%	21%	?	2%
CCOC(=O)c1c(CN(C)C)n(-c2ccc(C)cc2)c2cc(Br)c(O)cc12	-19%	?	-9%	?	?	-34%
CN(C)c1cccc(C(=O)Nc2ccc(-c3nc4ccccc4s3)cc2)c1	/	13µM*	/	-13%	?	-30%
CCOC(=O)C(=NC(C)CC)NNc1ccc(Br)cc1 (stereo not drawn)	?	?	16µM*	-3%	?	-15%
O=C(C[n+]1cccc(C(=O)Nc2ccccc2)c1)c1ccc([N+](=O)[O-])cc1	-4%	?	-16%	?	?	-21%
CCOc1ccc(CNS(=O)(=O)c2ccc3c(c2)CCCN3C(C)=O)cc1OC	/	18µM*	/	-26%	?	-15%
Cc1nc(-c2cccc(NC(=O)c3cccc(S(=O)(=O)N4CCCC4)c3)c2)cs1	-14%	23µM*	-2%	-30%	?	-5%
Cc1cc(C)cc(NC(=O)Nc2ccc3nc(N4CCN(C)CC4)cc(C)c3c2)c1	/	21µM*	/	43%	23µM*	-27%
CCOCCCNC(=S)N1CCCN(c2nc3cc(C)cc(C)c3cc2C#N)CC1	-29%	21µM*	?	-38%	18µM*	-22%
CC(=O)OC1COC(OC(C)=O)CO1 (stereo not drawn)	-5%	-16%	-3%	6%	-21%	23%
CCCNC(=O)C1(C)CCCN(Cc2ccc(Oc3ccccc3)cc2)C1 (stereo not drawn)	?	18µM*	-28%	?	21µM*	-37%
CCc1ccc(/C=C2\Oc3ccc(C(=O)OC)cc3C2=O)cc1	?	?	14%	32%	-13%	-32%
SMILES	HT1080 IDH1KD tx	DT40 TDP1 no CPT	HT1080-NT tox	TGFb SMAD3 inh	DT40 TDP1 CPT	HepG2 viability
CCOC(=O)C1(CCOc2ccccc2)CCN(Cc2cc(OC)c(O)c(OC)c2)CC1	-5%	?	-19%	-21%	29µM*	-13%
C=CC[C@@H](CC(=O)N[C@@H](CO)Cc1ccccc1)C(=O)N[C@@H](COC(=O)[C@@H](CC=C)CC(=O)OC(C)(C)C)Cc1c[nH]c2ccccc12	-5%	13µM*	-8%	?	21µM*	-21%
CC1(C(=O)NCc2ccncc2)Cc2c(-c3cccc(C(F)(F)F)c3)ccnc2O1 (stereo not drawn)	0%	?	2%	-3%	?	-14%
CC(=O)c1ccc(NC(=O)CCOc2cc(C)ccc2C)cc1	-1%	?	1%	-9%	?	-6%
Fc1ccc(-c2nn(-c3ccccc3)cc2CNCc2ccccc2)cc1	23µM*	?	21µM*	?	?	-107%
CC(=O)N1CCc2cc(S(=O)(=O)NCCC(=O)N3CCN(c4ccccn4)CC3)ccc21	3%	?	1%	-4%	-23%	-29%
CC(C)(C)C1CCc2c(sc3ncn(N)c(=N)c23)C1 (stereo not drawn)	?	6.5µM*	-30%	-30%	16µM*	-78%
COc1cccc(-c2cc(C(=O)NCc3ccco3)c3ccccc3n2)c1	3%	?	2%	5%	12µM*	-1%
CCC(C)(C)C1CCc2[nH]nc(C(=O)NCc3ccc(Cl)cc3)c2C1 (stereo not drawn)	18%	?	14%	?	?	-8%
Cc1ccc(CN2CCC2(C)C(=O)NC(C)C)cc1 (stereo not drawn)	?	?	0%	1%	?	19%
Cc1nc(SCC(=O)Nc2ccccc2)c2oc3ccccc3c2n1	-2%	-30%	5%	6%	-5%	12%
CCC(=O)c1c[nH]c(C(=O)NCc2ccco2)c1	11%	-5%	16%	8%	1%	-3%
COc1ccc(COC(=O)c2cccc(S(=O)(=O)N3CCN(C(C)=O)CC3)c2)cc1	-9%	21µM*	-2%	1%	?	-33%

Source: PubChem BioAssay
